# SUMO Mot1 rescue: blocks SUMOylation pathway, rescuing yeast Mot1-301 growth | S. cerevisiae Mot1-301 growth rescue, ATP luminescence, 38.5C; percent above DMSO median, 100 means doubled | growth rescue, % at 18.8 µM | 320,000 tested, 1% active;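 active = every valid replicate shows activation above 250% relative to neutral control wells; inactive = the rest, any valid replicate at or below 250%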;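 note: OY570 slx delta 5 strain wells were the positive control but not used for scaling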
# CR mimetic SO: lowers age-related superoxide in aged yeast cells; superoxide response (% of plate mean), % at 10 µM; S. cerevisiae aged cells, superoxide DHE fluorescence; stronger effect = lower value; 330,000 tested, 0.18% active;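 active = superoxide response under a set limit, about three screen SD below normal, cut at about 65% in these data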;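 note: yeast aged for seven days with compound at 30 °C before DHE staining; 100% = average MFI of all compound-treated wells on the plate with controls excluded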
# FAS-TE inh: FAS thioesterase (human) inhibition | P49327 | recombinant FAS-TE, OMFH fluorogenic substrate, fluorescence endpoint | inhibition, % at 15 µM | 360,000 tested, 0.67% active | AID 602261;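 active = compounds whose normalised, plate-corrected inhibition of enzyme fluorescence in the single-dose primary screen is 50% or more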;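 note: 0% = DMSO with enzyme and 100% = substrate without enzyme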
# MPTP block: blocks calcium-induced mitochondrial swelling; isolated mouse mitochondria, Ca2+ swelling absorbance, 30 min; inhibition, % at 10 µM; 360,000 tested, 1.4% active; AID 602449;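 active = inhibition of 50% or more, scaled per plate between neutral and stimulator controls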;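 note: 0% = DMSO wells given calcium and 100% = 1 mM EGTA wells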
# Cardio protect: modulators protecting cardiomyocytes from myocardial damage. H9c2 cardiomyocytes, H2O2 injury protection, ATPLite, 2 h. protection from H2O2 cell death, % at 20 µM. 360,000 tested, 0.63% active;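 active = compounds giving at least 50% protection of heart cells from peroxide-induced death in the single-dose screen, raw or plate-pattern-corrected value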;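 note: 0% = DMSO wells with peroxide and 100% = DMSO wells without peroxide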
# aDG glyco act: increases alpha dystroglycan glycosylation. Pro5-aDG cells, alpha-DG glycosylation AlphaScreen (IIH6); 0% Pro5, 100% B10-LARGE cell signal. activation, % at 10 µM. 360,000 tested, 0.22% active;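 active = activation of at least 8% versus controls, or a plate z-score of at least 8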;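 note: Pro5 are CHO cells carrying HIG-tagged alpha-DG that lacks glycosylation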
# Rh123 counter: mitochondrial membrane potential, counter-screen | shares compounds with MPTP block | isolated mitochondria, Rhodamine 123 fluorescence | inhibition, % at 10 µM | 5,000 tested, 78% active | AID 624504; in the data active = inhibition above about 22%;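 note: 0% = DMSO vehicle and 100% = positive control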
# Active calls of the source: *; x = no result shown. The list is not random: actives were taken first. Their share in the collection is about 3.8%.
SMILES,SUMO Mot1 rescue,CR mimetic SO,FAS-TE inh,MPTP block,Cardio protect,aDG glyco act,Rh123 counter
Cc1cc(C)nc(SCC(=O)Nc2ncc3c(n2)CC(C)(C)CC3=O)n1,0,103,-2,-1,5,0,x
CCc1ccc(NC(=O)Nc2ccc3c(c2)N(C)C(=O)CS3)cc1,-6,100,24,56*,-5,0,70*
COc1ccc2[nH]c3c(c2c1)CCN1C(=O)N([C@@H](C)C(=O)NCc2ccc(C)cc2)C(=O)[C@]31C,-13,110,-6,1,-4,0,x
COc1ccc(Nc2nc(N3CCCC3)c3ccccc3n2)cc1,2,105,-50,103*,-26,0,101*
CCN(CC)S(=O)(=O)c1cc(NC(=O)Cc2ccc(S(=O)(=O)N3CCOCC3)s2)ccc1Cl,x,x,22,8,-18,0,x
CCC(=O)Nc1ccc(C(=O)NNC(=O)C2CCCCC2)cc1,12,106,-3,0,-1,2,x
CC(C)(C)NS(=O)(=O)c1cc(C(=O)Nc2sccc2C#N)ccc1Cl,108,89,-8,75*,-8,3,57*
Cc1ccc(NC(=S)NNC(=S)Nc2cccc(C(F)(F)F)c2)cc1,-20,93,40,73*,-6,0,53*
CC(=O)c1c(C)[nH]c(C(=O)Nc2ccc(C)c(S(=O)(=O)Nc3ccc(C)cc3C)c2)c1C,11,107,22,92*,-2,0,72*
Clc1ccc(OCCCCCN2CCCC2)c(Br)c1,191,100,0,-5,-2,6,x
Cc1cccc(CC(Cc2nc3ccccc3[nH]2)c2nc3ccccc3[nH]2)c1 (stereo not given),x,96,14,89*,-32,1,110*
COc1cc(CNn2nnnc2N)cc(Br)c1OCC(=O)NC(C)(C)C,-2,93,-8,0,-2,0,x
Cc1ccccc1-c1cc2nc(NCc3ccccc3F)n(C)c(=O)c2s1,x,x,22,0,-16,0,x
CC1(C(=O)Nc2cccc(S(=O)(=O)N3CCOCC3)c2)Cc2ccccc2C(=O)O1 (stereo not given),1,99,-8,-2,3,0,x
CC(C)(C)c1ccc(C(=O)N/N=C/c2cccc(Cl)c2)cc1,29,99,25,81*,-17,0,84*
CC(C)NC(=O)CN1C(=O)C(C)(C)Oc2ccc(C(=O)NC3CCCCC3)cc21,64,87,-6,0,0,0,x
O=[N+]([O-])c1ccc2nc(C(O)C(O)c3nc4ccc([N+](=O)[O-])cc4[nH]3)[nH]c2c1 (stereo not given),5,107,19,0,18,0,x
CC(C)(C)c1ccc(OCCNC(=S)Nc2ccccc2)cc1,-12,103,20,92*,-31,1,89*
COc1ccc(CNC(=O)Cc2nn(C)c(=O)c3ccccc23)cc1,-2,96,-16,61*,-31,5,51*
O=C(NCCN1C(=O)S/C(=C\c2cccnc2)C1=O)c1cc(S(=O)(=O)N2CCOCC2)ccc1F,-13,96,-4,0,-2,0,x
CC(C)(C)S(=O)N1Cc2cc(C(=O)N[C@@H]3CCN(Cc4ccccc4)C3)nc(-c3cccc(-c4cc5ccccc5o4)c3)c2[C@@H]1CCO (stereo not given in full),x,x,19,-3,11,0,x
CCc1ccc(-c2nc(CN3CCCC(C(=O)NCCc4ccc(OC)c(OC)c4)C3)c(C)o2)cc1 (stereo not given),-7,97,-2,6,0,1,x
O=C1NC(c2ccccc2)N=C2Oc3ccccc3C=C12 (stereo not given),x,x,-8,0,15,0,x
CCc1c(-c2ccccc2)nc2sc3c(c2c1N)CCCC3,11,88,17,84*,-16,0,70*
CC(=O)c1cccc(NC(=S)NC(=O)c2cncc(Br)c2)c1,-8,81,3,-1,7,0,x
SMILES,SUMO Mot1 rescue,CR mimetic SO,FAS-TE inh,MPTP block,Cardio protect,aDG glyco act,Rh123 counter
Cc1cnc(C(=O)N2CCN(S(=O)(=O)c3cc(C(F)(F)F)cc(C(F)(F)F)c3)CC2)cn1,x,x,-5,88*,-5,0,105*
COc1ccccc1/C=C/C(=O)c1cc(Br)ccc1OC(=O)c1ccco1,-13,118,11,57*,-4,0,-9
Cc1sc(NC(=O)CN2C(=O)NC3(CCCC3)C2=O)nc1-c1ccc(F)cc1,1,97,-2,-1,-3,0,x
CCSc1nc(O)cc(=O)[nH]1,2,97,-4,0,0,0,x
COc1ccc(C(=O)N2CCN(Cc3ccccc3)CC2)cc1[N+](=O)[O-],-2,110,1,0,-5,0,x
Cc1cccc(OCCSCc2nc3ccccc3[nH]2)c1,19,105,3,2,-28,0,x

# Assay outcomes deposited in PubChem by several laboratories.
